Among the test systems are NCI-H23 lung; NCI-H226 lung; NCI-H322M lung; HOP-62 NSCLC; NCI-H460 lung; NCI-H522 lung; A549/ATCC NSCLC; 786-0 renal; COLO 205 colon; DU-145 prostate; K-562 leukemia; MALME-3M melanoma; MDA-MB-231 breast; RXF 393 renal; SF-268 CNS; SF-295 CNS; SF-539 CNS; UACC-257 melanoma; M14 melanoma; HOP-92 NSCLC.
Common to all, as to assay: NCI-60 one-dose screen, 48 h (100 = growth as untreated, 0 = no growth, -100 = all killed)
Common to all, as to conditions: 10 µM unless noted

The structures appear in SMILES notation. Compounds without any hit were thinned out: in the full panel of roughly 83,000, 20% have a hit.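 Cell lines were cultured in 96-well plates, exposed to a single compound concentration, and assessed for percent growth 48 hours later.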 Values without a mark were called inactive. Active and inactive are the calls of the source. Rule for the calls: active = growth percent below 10; inactive = the rest.

`FC(F)(F)c1[nH]ncc1-c1nc2c(N3CCCCC3)cc3[nH]ncc3c2c2c1CCCC2`: the growth was -9.72% (active) in the experiment with NCI-H23 lung; 2.93% (active) in the experiment with NCI-H226 lung; -2.53% (active) in the experiment with NCI-H322M lung; -8.3% (active) in the experiment with HOP-62 NSCLC; 3.42% (active) in the experiment on NCI-H460 lung; -28.4% (active) in the experiment on NCI-H522 lung. Besides, the growth was 5.13% (active) in the experiment with A549/ATCC NSCLC; -1.84% (active) in the experiment with 786-0 renal; -33.7% (active) with COLO 205 colon; 10.2% in the experiment with DU-145 prostate; 14.1% in the experiment on K-562 leukemia; 0.904% (active) with MALME-3M melanoma. Also, the growth with MDA-MB-231 breast is 3.41% (active); in the experiment with RXF 393 renal it was -92% (active); in the experiment with SF-268 CNS it was -11.7% (active); with SF-295 CNS it was 7.04% (active); with SF-539 CNS it was -72.2% (active); with UACC-257 melanoma it was 0.68% (active). For the same molecule, the growth in the experiment with M14 melanoma was 2% (active).

Regarding `O=C1OCC2=C1C(c1cccc(F)c1)c1cc3c(cc1N2CCO)OCO3` (configuration not stated), the growth in the experiment with NCI-H23 lung is 33.4%; in the experiment on NCI-H226 lung, 67.6%; in the experiment with NCI-H322M lung, 51.2%; in the experiment with HOP-62 NSCLC it was 32%; in the experiment with NCI-H460 lung, 14.2%; with NCI-H522 lung, 12.5%. Besides, the growth with A549/ATCC NSCLC is 43%; in the experiment on 786-0 renal, 24.5%; with COLO 205 colon, 7.08% (active); in the experiment with DU-145 prostate, 30.5%; with K-562 leukemia, 9.79% (active); in the experiment with MALME-3M melanoma it was 52.7%. For the same molecule, the growth in the experiment with MDA-MB-231 breast is 49.9%; in the experiment on RXF 393 renal, 32.6%; in the experiment with SF-268 CNS it was 38.7%; in the experiment with SF-295 CNS, 1.9% (active); in the experiment on SF-539 CNS it was 2.82% (active); with UACC-257 melanoma it was 75.5%. For the same molecule, the growth in the experiment with M14 melanoma is 12.6%.

`O=c1[nH]cnc2c1C(c1ccc(Br)cc1)c1sc3c(F)cccc3c1O2` (configuration not stated): the growth was 92.8% with NCI-H23 lung; 92.2% with NCI-H226 lung; 88.1% in the experiment with NCI-H322M lung; 97.9% with HOP-62 NSCLC; 94.7% with NCI-H460 lung; 88.1% with NCI-H522 lung. Moreover, the growth is 96.3% in the experiment with A549/ATCC NSCLC; 105% with 786-0 renal; 102% with COLO 205 colon; 100% with DU-145 prostate; 94.6% with K-562 leukemia; 96.1% in the experiment with MALME-3M melanoma. Moreover, the growth in the experiment with MDA-MB-231 breast was 94.5%; in the experiment on RXF 393 renal, 101%; with SF-268 CNS, 91.9%; in the experiment with SF-295 CNS, 97.9%; in the experiment on SF-539 CNS, 96.4%; with UACC-257 melanoma it was 106%. In addition, the growth with M14 melanoma was 101%.

As to `Clc1nccc2c(-c3csc(-c4c[nH]c5ccccc45)n3)c[nH]c12`, the growth with NCI-H23 lung was 68.8%; in the experiment on NCI-H226 lung, 39.5%; in the experiment with NCI-H322M lung, 80.8%; with HOP-62 NSCLC, 101%; with NCI-H460 lung, 11.9%; with HOP-92 NSCLC it was 24.3%. The growth with A549/ATCC NSCLC was 29.1%; in the experiment on 786-0 renal, 27.7%; in the experiment on COLO 205 colon, 33.3%; in the experiment with DU-145 prostate, 31.6%; in the experiment with K-562 leukemia it was 10.3%; in the experiment on MALME-3M melanoma, 79.8%. Also, the growth with MDA-MB-231 breast was 24.8%; in the experiment with RXF 393 renal, 12.4%; in the experiment with SF-268 CNS it was 73.4%; with SF-295 CNS, 26.7%; with SF-539 CNS, 41.9%; in the experiment on UACC-257 melanoma it was -29.2% (active). Further, the growth with M14 melanoma was -26.6% (active).

As to `Brc1ccc(-c2cnc3nonc3n2)cc1`, the growth was 68% in the experiment on NCI-H23 lung; 100% in the experiment on NCI-H226 lung; 94% in the experiment on NCI-H322M lung; 105% with HOP-62 NSCLC; 96.7% with NCI-H460 lung; 86.9% with HOP-92 NSCLC. Moreover, the growth was 91.9% with A549/ATCC NSCLC; 84.2% with 786-0 renal; 71.3% in the experiment with COLO 205 colon; 87.7% in the experiment with DU-145 prostate; 38.7% in the experiment with K-562 leukemia; 53.9% with MALME-3M melanoma. In addition, the growth is 69.1% in the experiment on MDA-MB-231 breast; 74.5% in the experiment with RXF 393 renal; 87.1% in the experiment with SF-268 CNS; 91.4% in the experiment on SF-295 CNS; 94.8% in the experiment on SF-539 CNS; 66.9% with UACC-257 melanoma. For the same molecule, in the experiment on M14 melanoma, the growth was 80.1%.

In the case of `C=C1C(=O)O[C@H]2[C@H]1CC/C(COC(=O)/C=C\C(=O)NCc1ccc(Cn3c(=O)sn(-c4ccccc4)c3=O)cc1)=C\CC[C@@]1(C)O[C@@H]21`, the growth in the experiment with NCI-H23 lung was 92.1%; in the experiment on NCI-H226 lung it was 105%; with NCI-H322M lung it was 107%; in the experiment with HOP-62 NSCLC, 105%; in the experiment on NCI-H460 lung, 96.7%; in the experiment on HOP-92 NSCLC it was 84.4%. Further, the growth in the experiment with A549/ATCC NSCLC is 98%; in the experiment with 786-0 renal, 70.5%; in the experiment on COLO 205 colon it was 9.17% (active); in the experiment with DU-145 prostate it was 55.7%; with K-562 leukemia, 16.2%; in the experiment with MALME-3M melanoma it was 55.9%. The growth is 85.6% in the experiment with MDA-MB-231 breast; 84.3% with RXF 393 renal; 99.1% with SF-268 CNS; 103% in the experiment with SF-295 CNS; 92% in the experiment with SF-539 CNS; 73.8% in the experiment on UACC-257 melanoma. Also, the growth in the experiment on M14 melanoma was 47.8%.

`CC[C@H](Nc1nc(N)nc(C)c1C#N)c1nc2cccc(NCCCCCC(=O)NO)c2c(=O)n1-c1ccccc1`: the growth in the experiment on NCI-H23 lung is 73.3%; with NCI-H226 lung, 75%; in the experiment on NCI-H322M lung, 75.9%; in the experiment with HOP-62 NSCLC, 66.2%; in the experiment with NCI-H460 lung, 77%; in the experiment with HOP-92 NSCLC, 27.2%. The growth in the experiment on A549/ATCC NSCLC was 79.3%; with 786-0 renal, 27.5%; with COLO 205 colon, 86.2%; in the experiment with DU-145 prostate, 69.5%; with K-562 leukemia, 77.1%; in the experiment on MALME-3M melanoma, 52.6%. Also, the growth with MDA-MB-231 breast is 61.8%; in the experiment on RXF 393 renal, -6.92% (active); in the experiment with SF-268 CNS, 55.7%; in the experiment with SF-295 CNS, 22.9%; in the experiment on SF-539 CNS, 45.9%; in the experiment with UACC-257 melanoma, 54.4%. Further, in the experiment on M14 melanoma, the growth was 71.3%.

In the case of `Cn1cc(-c2nn3cc(-c4ccccc4)nc3s2)c2ccccc21`, the growth with NCI-H23 lung was 79.2%; in the experiment with NCI-H226 lung, 69.5%; in the experiment with NCI-H322M lung, 71%; with HOP-62 NSCLC, 61.4%; in the experiment with NCI-H460 lung, 79.9%; in the experiment with NCI-H522 lung it was 38.9%. Also, the growth in the experiment with A549/ATCC NSCLC was 66.1%; in the experiment on 786-0 renal, 99.4%; in the experiment with COLO 205 colon, 73.7%; in the experiment with DU-145 prostate, 99.2%; with K-562 leukemia, 29.3%; in the experiment with MALME-3M melanoma it was 55.3%. The growth in the experiment on MDA-MB-231 breast is 67.3%; in the experiment with RXF 393 renal, 89.3%; in the experiment with SF-268 CNS, 81.2%; with SF-295 CNS, 78.9%; in the experiment on SF-539 CNS, 78%; with UACC-257 melanoma it was 76.9%. Besides, in the experiment on M14 melanoma, the growth is 51.5%.

Values taken from PubChem BioAssay (NCI).
